# PubChem BioAssay AID1159580 (chemical genetic matrix, 2015)
# Values joined by “and” are separate entries in the source; they are usually repeats but may differ in a detail not shown here. Identical values can stand only once. In all, about 5,500 compounds went through this assay and about 2,000 (36%) were called active. About 18% were inconclusive and are not listed. No stated cut-off is given here; in the data, active means normalized growth mostly below about 0.91 (no sharp cut-off); inconclusive means no clear call, values can overlap the other calls; inactive means mostly above about 0.92. The list shows a part of the results.
# Test: chemical genetic growth profiling, strain panel (AID 1159580);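 further: tested at 20 µM; growth read once vehicle control cultures reached saturation at 30 °C; 1 = growth at the plate median or of vehicle wells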
# Settings: S. cerevisiae deletion strains, growth OD
smiles,measurement,setting,value
COc1c(OC)c2occc2c2oc(=O)ccc12,normalized growth,"locus YAL021C, strain ccr4, stronger effect = lower value",0.988 (inactive)
same,normalized growth,"locus YAL026C, strain drs2, stronger effect = lower value",0.987 (inactive)
same,normalized growth,"locus YAL030W, strain snc1, stronger effect = lower value",0.99 (inactive)
same,normalized growth,"locus YBL061C, strain skt5, stronger effect = lower value",0.979 (inactive)
same,normalized growth,"locus YBR009C, strain hhf1, stronger effect = lower value",0.958 (inactive)
same,normalized growth,"locus YBR021W, strain FUR4, stronger effect = lower value",1.01 (inactive)
same,normalized growth,"locus YBR023C, strain chs3, stronger effect = lower value",0.976 (inactive)
same,normalized growth,"locus YBR171W, strain sec66, stronger effect = lower value",0.973 (inactive)
same,normalized growth,"locus YBR229C, strain ROT2, stronger effect = lower value",0.967 (inactive)
same,normalized growth,"locus YBR231C, strain swc5, stronger effect = lower value",0.96 (inactive)
same,normalized growth,"locus YBR279W, strain paf1, stronger effect = lower value",0.973 (inactive)
same,normalized growth,"locus YCL011C, strain gbp2, stronger effect = lower value",0.979 (inactive)
same,normalized growth,"locus YCL016C, strain dcc1, stronger effect = lower value",0.98 (inactive)
same,normalized growth,"locus YCL029C, strain bik1, stronger effect = lower value",0.983 (inactive)
same,normalized growth,"locus YCL061C, strain MRC1, stronger effect = lower value",0.978 (inactive)
same,normalized growth,"locus YCL069W, strain vba3, stronger effect = lower value",0.989 (inactive)
same,normalized growth,"locus YCR088W, strain abp1, stronger effect = lower value",0.987 (inactive)
same,normalized growth,"locus YDL005C, strain med2, stronger effect = lower value",0.998 (inactive)
same,normalized growth,"locus YDL035C, strain GPR1, stronger effect = lower value",0.924 (inactive)
same,normalized growth,"locus YDL040C, strain nat1, stronger effect = lower value",0.981 (inactive)
same,normalized growth,"locus YDL074C, strain BRE1, stronger effect = lower value",0.86 (inactive)
same,normalized growth,"locus YDL101C, strain DUN1, stronger effect = lower value",0.949 (inactive)
same,normalized growth,"locus YDL134C, strain PPH21, stronger effect = lower value",0.948 (inactive)
same,normalized growth,"locus YDL185W, strain tfp1, stronger effect = lower value",0.945 (inactive)
same,normalized growth,"locus YDL192W, strain arf1, stronger effect = lower value",0.866 (active)
same,normalized growth,"locus YDR001C, strain nth1, stronger effect = lower value",0.973 (inactive)
same,normalized growth,"locus YDR069C, strain doa4, stronger effect = lower value",1 (inactive)
same,normalized growth,"locus YDR101C, strain arx1, stronger effect = lower value",0.927 (inactive)
same,normalized growth,"locus YDR137W, strain rgp1, stronger effect = lower value",0.952 (inactive)
same,normalized growth,"locus YDR159W, strain sac3, stronger effect = lower value",1.01 (inactive)
same,normalized growth,"locus YDR162C, strain NBP2, stronger effect = lower value",0.822 (active)
same,normalized growth,"locus YDR195W, strain ref2",1.14 [resistant] (active)
same,normalized growth,"locus YDR297W, strain sur2, stronger effect = lower value",0.974 (inactive)
same,normalized growth,"locus YDR318W, strain mcm21, stronger effect = lower value",0.95 (inactive)
same,normalized growth,"locus YDR334W, strain swr1, stronger effect = lower value",0.967 (inactive)
same,normalized growth,"locus YDR335W, strain msn5, stronger effect = lower value",0.978 (inactive)
same,normalized growth,"locus YDR388W, stronger effect = lower value",0.959 (inactive)
same,normalized growth,"locus YDR392W, strain spt3, stronger effect = lower value",0.765 (inactive)
same,normalized growth,"locus YDR502C, strain sam2, stronger effect = lower value",0.918 (active)
same,normalized growth,"locus YEL003W, strain gim4, stronger effect = lower value",0.982 (inactive)
same,normalized growth,"locus YEL037C, strain rad23, stronger effect = lower value",0.981 (inactive)
same,normalized growth,"locus YEL061C, strain CIN8 (second series), stronger effect = lower value",0.984 (inactive)
same,normalized growth,"locus YEL061C, strain CIN8, stronger effect = lower value",0.963 (inactive)
same,normalized growth,"locus YER015W, strain faa2, stronger effect = lower value",0.972 (inactive)
same,normalized growth,"locus YER016W, strain bim1, stronger effect = lower value",0.984 (inactive)
same,normalized growth,"locus YER110C, stronger effect = lower value",0.949 (inactive)
same,normalized growth,"locus YER111C, strain swi4, stronger effect = lower value",0.992 (inactive)
same,normalized growth,"locus YER155C, strain BEM2 (second series), stronger effect = lower value",0.832 (active)
same,normalized growth,"locus YER155C, strain BEM2, stronger effect = lower value",0.962 (inactive)
same,normalized growth,"locus YER167W, strain BCK2, stronger effect = lower value",0.97 (inactive)
same,normalized growth,"locus YFR010W, strain ubp6, stronger effect = lower value",0.98 (inactive)
same,normalized growth,"locus YGL078C, strain dbp3, stronger effect = lower value",0.979 (inactive)
same,normalized growth,"locus YGL086W, strain mad1, stronger effect = lower value",0.937 (inactive)
same,normalized growth,"locus YGL167C, strain pmr1, stronger effect = lower value",0.975 (inactive)
same,normalized growth,"locus YGL173C, strain kem1, stronger effect = lower value",0.986 (inactive)
same,normalized growth,"locus YGL227W, strain vid30, stronger effect = lower value",0.994 (inactive)
same,normalized growth,"locus YGL240W, strain doc1, stronger effect = lower value",0.931 (inactive)
same,normalized growth,"locus YGL248W, strain PDE1, stronger effect = lower value",0.95 (inactive)
same,normalized growth,"locus YGL253W, strain hxk2, stronger effect = lower value",0.956 (inactive)
same,normalized growth,"locus YGR078C, strain PAC10, stronger effect = lower value",0.882 (inactive)
same,normalized growth,"locus YGR135W, strain pre9, stronger effect = lower value",0.881 (active)
same,normalized growth,"locus YGR252W, strain gcn5, stronger effect = lower value",0.802 (inactive)
same,normalized growth,"locus YHR013C, strain ard1, stronger effect = lower value",1.01 (inactive)
same,normalized growth,"locus YHR027C, strain rpn1, stronger effect = lower value",0.984 (inactive)
same,normalized growth,"locus YHR030C, strain SLT2, stronger effect = lower value",0.945 (inactive) and 0.955 (inactive)
same,normalized growth,"locus YHR079C, strain IRE1 (second series), stronger effect = lower value",0.977 (inactive)
same,normalized growth,"locus YHR079C, strain IRE1, stronger effect = lower value",0.944 (inactive)
same,normalized growth,"locus YHR094C, strain hxt1, stronger effect = lower value",0.985 (inactive)
same,normalized growth,"locus YHR129C, strain ARP1, stronger effect = lower value",0.959 (inactive)
same,normalized growth,"locus YHR142W, strain chs7, stronger effect = lower value",0.904 (inactive)
same,normalized growth,"locus YHR200W, strain rpn10, stronger effect = lower value",0.923 (inactive)
same,normalized growth,"locus YIL066C, strain RNR3, stronger effect = lower value",0.88 (inactive)
same,normalized growth,"locus YIL073C, strain SPO22, stronger effect = lower value",0.955 (inactive)
same,normalized growth,"locus YIL125W, strain kgd1, stronger effect = lower value",0.979 (inactive)
same,normalized growth,"locus YIR030C, strain dcg1, stronger effect = lower value",0.962 (inactive)
same,normalized growth,"locus YJL092W, strain hpr5, stronger effect = lower value",0.972 (inactive)
same,normalized growth,"locus YJL095W, strain BCK1 (second series), stronger effect = lower value",0.974 (inactive)
same,normalized growth,"locus YJL095W, strain BCK1, stronger effect = lower value",0.785 (active) and 0.957 (inactive)
same,normalized growth,"locus YJL115W, strain asf1, stronger effect = lower value",0.984 (inactive)
same,normalized growth,"locus YJL129C, strain trk1, stronger effect = lower value",0.993 (inactive)
same,normalized growth,"locus YJL134W, strain LCB3, stronger effect = lower value",0.967 (inactive)
same,normalized growth,"locus YJL154C, strain vps35, stronger effect = lower value",0.987 (inactive)
same,normalized growth,"locus YJL164C, strain tpk1, stronger effect = lower value",0.966 (inactive)
same,normalized growth,"locus YJL166W, strain qcr8, stronger effect = lower value",0.945 (inactive)
same,normalized growth,"locus YJL168C, strain set2, stronger effect = lower value",0.977 (inactive)
same,normalized growth,"locus YJL187C, strain SWE1 (second series), stronger effect = lower value",0.947 (inactive)
same,normalized growth,"locus YJL187C, strain SWE1, stronger effect = lower value",0.973 (inactive)
same,normalized growth,"locus YJR043C, strain POL32, stronger effect = lower value",0.887 (inactive)
